Assay outcomes as filed in PubChem BioAssay.
The list is not random: actives were taken first. Their share in the collection is about 12%.
BAZ2B block = blocks human BAZ2B; Potency, µM (titrated, usually from 114 µM), actives largely listed as inhibitors; AlphaScreen BAZ2B-H3K14Ac peptide displacement; AID 504333; Q9UIF8; 360,000 compounds, 4.4% hits; note: nearly all actives have a fitted effect of over 60% in size
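AlphaScreen luminescence quantifies BAZ2B engagement of H3K14Ac peptide; the protein and biotinylated peptide are both at 50 nM final, buffer PBS pH 7.4 with 0.01% Tween-20, all steps at room temperature.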
JMJD2A Tudor = inhibitors of human JMJD2A Tudor domain; AID 504339; AlphaScreen JMJD2A-Tudor / H3K4me3 peptide binding; 390,000 compounds, 4.4% hits; Potency, µM (top dose mostly 114 µM), hits mostly inhibitors; note: nearly all actives have a fitted effect of over 50% in size
Target sequence (O75164 whole entry, looked up, the tested form may be a part): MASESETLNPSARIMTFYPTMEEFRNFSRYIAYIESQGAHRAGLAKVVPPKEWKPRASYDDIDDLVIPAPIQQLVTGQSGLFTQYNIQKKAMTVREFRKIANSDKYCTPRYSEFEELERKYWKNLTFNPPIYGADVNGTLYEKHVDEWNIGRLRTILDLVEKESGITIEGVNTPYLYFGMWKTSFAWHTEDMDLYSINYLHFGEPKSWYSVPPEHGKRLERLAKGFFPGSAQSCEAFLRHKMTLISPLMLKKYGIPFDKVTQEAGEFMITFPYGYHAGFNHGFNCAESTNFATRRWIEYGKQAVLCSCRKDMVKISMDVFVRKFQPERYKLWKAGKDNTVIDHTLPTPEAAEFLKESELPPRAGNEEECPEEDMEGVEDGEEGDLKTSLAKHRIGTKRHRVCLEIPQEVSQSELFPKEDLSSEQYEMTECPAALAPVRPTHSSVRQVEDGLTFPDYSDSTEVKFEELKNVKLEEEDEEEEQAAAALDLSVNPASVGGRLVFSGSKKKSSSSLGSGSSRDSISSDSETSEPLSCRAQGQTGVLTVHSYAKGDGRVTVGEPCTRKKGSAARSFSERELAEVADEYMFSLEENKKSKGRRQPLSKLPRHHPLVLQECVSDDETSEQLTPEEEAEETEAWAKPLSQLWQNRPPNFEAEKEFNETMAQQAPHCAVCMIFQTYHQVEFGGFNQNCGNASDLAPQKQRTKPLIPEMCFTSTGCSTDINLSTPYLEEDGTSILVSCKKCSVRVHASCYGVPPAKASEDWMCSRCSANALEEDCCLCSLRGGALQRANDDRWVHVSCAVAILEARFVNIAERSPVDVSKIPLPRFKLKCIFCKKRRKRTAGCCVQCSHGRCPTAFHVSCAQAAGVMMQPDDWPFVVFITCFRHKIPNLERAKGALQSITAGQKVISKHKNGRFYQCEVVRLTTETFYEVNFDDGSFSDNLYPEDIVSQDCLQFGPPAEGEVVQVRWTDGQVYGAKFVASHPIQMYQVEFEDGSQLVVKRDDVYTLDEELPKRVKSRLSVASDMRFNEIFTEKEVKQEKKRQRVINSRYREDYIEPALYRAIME
Sfp PPTase inh = inhibitors of Bacillus subtilis Sfp phosphopantetheinyl transferase. Q9F4F7. Biochemical Sfp PPTase activity, qHTS. Potency, µM, hits mostly inhibitors. 310,000 compounds, 3.5% hits. AID 1490;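 note: the enzyme is Sfp with the accession as filed and its product quenches rhodamine fluorescence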
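With Hepes-Na pH 7.6 buffer containing 10 mM MgCl2, Sfp (15 nM) modified BHQ-2-YbbR (12.5 uM) using rhodamine-CoA (5 uM). Two reads 30 minutes apart at 525/598 nm yielded each well's rate.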
HP1b chromo inh = blocks HP1-beta chromodomain binding to methylated histone tails. 390,000 compounds, 0.56% hits. AlphaScreen HP1-beta / biotin-H3K9me3 peptide binding. Potency, µM (titrated, usually from 114 µM), usual class: inhibitors. P83916; note: nearly all actives have a fitted effect of over 70% in size
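AlphaScreen: HP1-beta (50 nM) preformed 30 min with biotin-H3(1-18)K9me3 peptide (50 nM) in PBS pH 7.4, 0.01% Tween-20. Compound added for 30 min at RT, then streptavidin donor/nickel chelate acceptor beads (10 ug/mL) for 30 min.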
G9a inh = G9a (human) methyltransferase inhibition. 350,000 compounds, 8.8% hits. G9a H3K9 monomethylation, AlphaScreen, 2 h. AID 504332. Q96KQ7. Potency, µM (titrated, usually from 102 µM), usual class: inhibitors; note: nearly all actives have a fitted effect of over 75% in size
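Readings reflect AlphaScreen signal from monomethyl-H3K9 antibody detection. HMT at 20 nM; substrate b-H3K9 500 nM; cofactor SAM 20 uM; 2 h RT reaction; compounds tested as titrations in qHTS with 15 min preincubation.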
L3MBTL1 block = inhibitors of human L3MBTL1. AID 485360. Potency, µM (series often up to 57.1 µM), usual class: inhibitors. Q9Y468. AlphaScreen L3MBTL1–H3K9me1 peptide binding. 230,000 compounds, 0.66% hits; note: nearly all actives have a fitted effect of over 60% in size
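L3MBTL1 50 nM + b-AHA-H3(1-15)K9me1 75 nM, 30 min RT; compound added, 30 min RT; streptavidin donor/Ni-chelate acceptor beads 10 ug/mL each final, 30 min RT dark; AlphaScreen read.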
Hits are given with their value; – = inactive; ? = inconclusive; · = not tested or not shown; [ ] = remark or other dose. Calls come from the whole dose curve; as a rule, active = well fitted curve in the direction sought with a large enough effect; inconclusive = small, poorly fitted or top-dose-only effect, or another doubt; inactive = no such curve, though single readings can be large; an effect the other way counts as inactive or inconclusive.

SMILES	BAZ2B block	JMJD2A Tudor	Sfp PPTase inh	HP1b chromo inh	G9a inh	L3MBTL1 block
Cc1ccc(C(C)CCN2CCC(n3nccc3NC(=O)c3ccccc3)CC2)o1 (stereo unspecified)	–	–	–	–	28.2µM	·
CC(=O)c1c(C)[nH]c(C(=O)Nc2cccc(C)n2)c1C	?	–	–	–	·	·
Cc1n[nH]c(C)c1Cc1c(F)cccc1Cl	–	–	–	–	–	·
COc1ccc(C=O)cc1COc1ccccc1F	–	–	–	–	–	–
Cc1c(O)ccc(-c2[nH]ncc2-c2nc3ccccc3s2)c1O	–	?	–	–	–[12.7 µM]	·
Cc1ccc(/C=C2/C(=O)ON=C2c2ccccc2)o1	28µM	79µM	14µM	?	13µM	–
O=C1N(c2ccccc2)C(c2ccccc2)C12CCCCC2 (stereo unspecified)	·	–	·	–	·	–
CCN(Cc1cccs1)C(=O)CN1CCN(S(=O)(=O)c2ccc3c(c2)OCCCO3)CC1	–	–	·	–	44.7µM	–
CCOC(=O)c1[nH]c2ccccc2c1NC(=O)c1ccco1	–	–	50.1µM	–	–[12.7 µM]	–[11.4 µM]
CCC(Sc1nnc(C)n2c1cc1sccc12)C(=O)Nc1ccccc1F (stereo unspecified)	–	–	·	–	–	·
CCn1cc(C(=O)NCc2ccc(OC)cc2)c(=O)c2ccc(C)nc21	–	–	–	–	–[0.501 µM]	–[2.29 µM]
CCOC(=O)NC1(NCC(C)C)Oc2ccccc2O1	–	?	79µM	–	0.89µM	·
CCN1/C(=C\C(=S)Nc2ccccc2)Sc2ccccc21	?	25µM	20µM	?	?	–
CC(C)(C)c1nn2cnnc2n(/N=C/c2cccc3ccccc23)c1=O	–	–	–	–	–	–
COc1ccccc1-c1noc2ncnc(Nc3ccc4c(c3)OCO4)c12	–	–	–	–	·	–
Cc1ccc(Sc2ncccc2C(=O)NCC(c2ccc(F)cc2)N2CCOCC2)cc1C (stereo unspecified)	–	?	·	–	0.89µM	–
CN(CCO)C1=NS(=O)(=O)c2cc([N+](=O)[O-])ccc21	–	–	–	–	79.4µM	·
C=CCOc1ccccc1CNc1ccc2c(c1)OCCO2	71µM	50µM	–	?	8.9µM	·
Cc1cc(Nc2ccccc2)nc(NCc2ccccc2)n1	–	–	25.1µM	–	–	–
O=[N+]([O-])c1ccc(N2CCCC2)cc1N1CCCC1	25µM	45µM	–	16µM	–[12.7 µM]	?
O=C(NNC1=C(C(=O)C(F)(F)F)CCC1)c1cccnc1	–	–	–	–	–	–
COc1cc(CNCc2ccccn2)ccc1OCc1ccccc1Cl	?	45µM	–	–	?	–
N#Cc1cc2c(nc1SCc1cccnc1)CCCC2	–	?	45µM	–	?	–
COc1ccc(/C=N/Nc2nc(N3CCCC3)nc(N3CCCC3)n2)cc1	–	?	–	–	–	–
CCCCc1ccc(NC(=O)N[C@@H](C)C(=O)O)cc1	–	–	–	–	–[12.7 µM]	–
SMILES	BAZ2B block	JMJD2A Tudor	Sfp PPTase inh	HP1b chromo inh	G9a inh	L3MBTL1 block
Cc1nn(CC(=O)N2CCN(S(=O)(=O)c3ccccc3)CC2)c(C)c1[N+](=O)[O-]	–	–	·	–	–[2.33 µM]	–
O=C(CSc1nc(-c2cccs2)cc(C(F)(F)F)n1)Nc1cc(OCC(F)(F)F)cc([N+](=O)[O-])c1	–	22µM	?	–	–	–
O=[N+]([O-])c1ccc2nc(NS(=O)(=O)c3ccc(F)cc3)sc2c1	–	–	–	–	79µM	·
N#Cc1c(SCC(=O)Nc2cccc(C(F)(F)F)c2)sc2c(O)cc(=O)[nH]c12	?	–	40µM	–	45µM	·
Cc1c(C(=O)N(C)C)c2cc(Cl)ccc2n1O	–	–	–	–	?	–
COc1ccccc1C1C(C#N)=C(N)Oc2cc(C)n(Cc3ccccn3)c(=O)c21 (stereo unspecified)	?	–	50µM	–	35µM	·
N#Cc1nc(-c2ccco2)oc1N1CCN(c2ccccc2)CC1	13µM	?	–	?	?	?
CCOC(=O)N1CCc2c(sc(NCc3ccc(N(C)C)cc3)c2C(=O)Nc2ccccc2OCC)C1	8.9µM	13µM	·	?	3.2µM	·
CC(C)CNC(=O)CN1c2cccc3cccc(c23)S1(=O)=O	–	–	–	–	–	·
O=S(=O)(c1nccs1)N1CCN(c2nc(-c3cccs3)nc3ccccc23)CC1	·	–	·	–	·	·
COc1ccc(Cc2nnc(N)s2)cc1OC	–	–	22µM	–	7.9µM	–
O=C1c2ccccc2C(=O)N1CCCCNc1ccccc1	·	–	·	–	·	·
COc1ccc(CNCc2ccco2)cc1OCc1ccccc1	79µM	13µM	?	?	13µM	–
CC(=O)Nc1c(O)nc(SCC(=O)Nc2nnc(CC(C)C)s2)[nH]c1=O	–	–	–	–	?	–
CC(C)CC(=O)Nc1ncc([N+](=O)[O-])s1	–	–	35µM	–	·	·
O=C(O)/C(=C\c1ccc(Cl)c([N+](=O)[O-])c1)c1ccc(S(=O)(=O)N2CCCC2)s1	56µM	?	·	–	–[2.33 µM]	–
CCOc1ccccc1N(CC(=O)Nc1ccccc1C(=O)N1CCCC1)S(C)(=O)=O	–	–	–	–	–	·
COC(=O)c1c(-c2ccc(C)cc2)csc1NC(=S)NC(=O)c1cc(OC)cc(OC)c1	?	–	?	–	25µM	–
O=[N+]([O-])c1cccc(C(=S)N2CCN(c3ccccc3F)CC2)c1	?	?	–	?	20µM	–
NC(=O)CC(NC(=O)c1ccccc1)c1ccc(N2CCN(c3ccccc3)CC2)c([N+](=O)[O-])c1 (stereo unspecified)	–	–	–	–	·	–
O=C(OCC1OC(n2ccc(=O)[nH]c2=O)C2OC12)c1ccccc1 (stereo unspecified)	·	–	·	–	·	·
CCn1c(/C=C/c2ccccc2Cl)nc2ccccc2c1=O	–	–	–	–	–[2.33 µM]	·
O=S1(=O)N=C(Oc2ccccc2Br)c2ccccc21	·	79.4µM	·	·	·	·
COc1ccc(-c2nn(-c3ccc(F)cc3F)c3c2cnc2ccc(F)cc23)cc1	–	–	·	–	–[12.7 µM]	·
C=CCc1ccc(OCC(O)CN2CCN(c3ccccc3)CC2)c(OC)c1 (stereo unspecified)	?	?	–	–	44.7µM	·
CC(c1ccccc1)C1CC(=O)N(Cc2ccco2)C1=O (stereo unspecified)	–	–	22.4µM	–	?	–
O=C(O)c1cccc(S(=O)(=O)Nc2ccc3oc(=O)sc3c2)c1	–	–	11µM	–	?	–
